# From the supplement of paper PMC8877412
# Where a name gives a salt, the structure may show the parent alone. ± gives the uncertainty stated by the source.
# Test system: NCC-PMP1-C1
# Assay: cell viability relative to DMSO control; higher = less growth inhibition
# Settings: 10 µM; 72 h
# Description: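 NCC-PMP1-C1 pseudomyxoma peritonei cells were seeded in 384-well plates coated with Matrigel and MEF (1e4 cells). Viability was read after 72 h by CCK-8 and expressed as % of the DMSO control, mean ± SD of duplicates.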
row,SMILES,cell viability [%]
1,C=CC[C@@H]1/C=C(\C)C[C@H](C)C[C@H](OC)[C@H]2O[C@@](O)(C(=O)C(=O)N3CCCC[C@H]3C(=O)O[C@H](/C(C)=C/[C@@H]3CC[C@@H](O)[C@H](OC)C3)[C@H](C)[C@@H](O)CC1=O)[C@H](C)C[C@@H]2OC [Tacrolimus (FK506)],2.67 ± 1
2,CC1=C(/C=C/C(C)=C/C=C/C(C)=C/C(=O)O)C(C)(C)CCC1 [Tretinoin],129 ± 16
3,N#Cc1ccc(C(c2ccc(C#N)cc2)n2cncn2)cc1 [Letrozole],129 ± 29
4,CC[C@@H]1/C=C(\C)C[C@H](C)C[C@H](OC)[C@H]2O[C@@](O)(C(=O)C(=O)N3CCCC[C@H]3C(=O)O[C@H](/C(C)=C/[C@@H]3CC[C@H](Cl)[C@H](OC)C3)[C@H](C)[C@@H](O)CC1=O)[C@H](C)C[C@@H]2OC [Pimecrolimus],78.1 ± 5.1
5,"O=C(CCCCCCC(=O)Nc1ccccc1)NO [Vorinostat (SAHA, MK0683)]",27.7 ± 2.2
6,COc1cccc2c1C(=O)c1c(O)c3c(c(O)c1C2=O)C[C@@](O)(C(C)=O)C[C@@H]3O[C@H]1C[C@H](N)[C@H](O)[C@H](C)O1 [Daunorubicin HCl],-1.33 ± 0.2
7,CN(C)c1nc(N(C)C)nc(N(C)C)n1 [Altretamine],113 ± 7.4
8,Nc1cccc2c1C(=O)N(C1CCC(=O)NC1=O)C2=O (stereo not given) [Pomalidomide],99.2 ± 2.3
9,C=CC(=O)Nc1cc2c(Nc3ccc(F)c(Cl)c3)ncnc2cc1OCCCN1CCOCC1 [Canertinib(CI-1033)],92.8 ± 7.2
10,Nc1nc2[nH]cc(CCc3ccc(C(=O)N[C@@H](CCC(=O)O)C(=O)O)cc3)c2c(=O)[nH]1 [Pemetrexed Disodium Hydrate],101 ± 18
11,CCN(CC)CCNC(=O)c1c(C)[nH]c(/C=C2\C(=O)Nc3ccc(F)cc32)c1C [Sunitinib],35.5 ± 3.6
12,Nc1cccc2c1CN(C1CCC(=O)NC1=O)C2=O (stereo not given) [Lenalidomide],106 ± 3.2
13,CNC(=O)c1ccc(-c2cnc3ncc(Cc4ccc5ncccc5c4)n3n2)cc1F,108 ± 9.8
14,CCCCCCNC(=O)n1cc(F)c(=O)[nH]c1=O [Carmofur],96.6 ± 12
15,Cc1ccc(F)c(NC(=O)Nc2ccc(-c3cccc4[nH]nc(N)c34)cc2)c1 [Linifanib (ABT-869)],45.2 ± 6.3
16,C[C@@H]1CCN(C(=O)CC#N)C[C@@H]1N(C)c1ncnc2[nH]ccc12,77.2 ± 22
17,CN(Cc1cnc2nc(N)nc(N)c2n1)c1ccc(C(=O)N[C@@H](CCC(=O)O)C(=O)O)cc1 [Methotrexate],110 ± 1.7
18,O=P(O)(O)C(O)(Cn1ccnc1)P(=O)(O)O [Zoledronic Acid],109 ± 6
19,C#Cc1cccc(Nc2ncnc3cc(OCCOC)c(OCCO)cc23)c1,49.1 ± 7.9
20,Nc1nc(CC(=O)Nc2ccc(CCNC[C@H](O)c3ccccc3)cc2)cs1 [Mirabegron],101 ± 5.9

row,SMILES,cell viability [%]
1,S=C(NCc1ccc2c(c1)OCO2)N1CCN(c2ncnc3c2oc2ccccc23)CC1 [Amuvatinib (MP-470)],176.1 ± 0.89
2,CCc1ccc(CCOc2ccc(CC3SC(=O)NC3=O)cc2)nc1 (stereo not given) [Pioglitazone],92.8 ± 5.5
3,CO[C@@]12[C@H](COC(N)=O)C3=C(C(=O)C(C)=C(N)C3=O)N1C[C@@H]1N[C@@H]12 [Mitomycin C],60.3 ± 9.8
4,O=c1[nH]c(=O)n(C2CCCO2)cc1F (stereo not given),108 ± 3.1
5,COc1cc2c(Oc3ccc(NC(=O)C4(C(=O)Nc5ccc(F)cc5)CC4)cc3F)ccnc2cc1OCCCN1CCOCC1,2.42 ± 1
6,NC(=O)NO [Hydroxyurea],136 ± 8.1
7,COC(=O)C[C@](O)(CCCC(C)(C)O)C(=O)O[C@@H]1C(OC)=C[C@]23CCCN2CCc2cc4c(cc2[C@H]13)OCO4 [Homoharringtonine],-1.02 ± 0.42
8,COc1cc2nccc(Oc3ccc(NC(=O)Nc4cc(C)on4)c(Cl)c3)c2cc1OC [Tivozanib (AV-951)],60.7 ± 11
9,CC(C)c1nc(CN(C)C(=O)N[C@@H](CCN2CCOCC2)C(=O)N[C@H](CC[C@H](Cc2ccccc2)NC(=O)OCc2cncs2)Cc2ccccc2)cs1 [Cobicistat (GS-9350)],83.8 ± 3.1
10,O=C(c1cc(Cc2n[nH]c(=O)c3ccccc23)ccc1F)N1CCN(C(=O)C2CC2)CC1,92.3 ± 8.4
11,Clc1ccc(Nc2nnc(Cc3ccncc3)c3ccccc23)cc1 [Vatalanib (PTK787) 2HCl],84.5 ± 1.8
12,CNC(=O)c1ccc(N2C(=S)N(c3ccc(C#N)c(C(F)(F)F)c3)C(=O)C2(C)C)cc1F [Enzalutamide (MDV3100)],99.7 ± 15
13,CN1c2cc(O)c(N=NC(N)=O)cc2CC1S(=O)(=O)O (stereo not given) [Carbazochrome sodium sulfonate (AC-17)],90.4 ± 9.1
14,N#CC1(c2ccc(NC(=O)c3cccnc3NCc3ccncc3)cc2)CCCC1 [Apatinib],77.6 ± 9.1
15,C#Cc1cccc(Nc2ncnc3cc(OCCOC)c(OCCOC)cc23)c1 [Erlotinib],66.7 ± 5.8
16,CNNCc1ccc(C(=O)NC(C)C)cc1 [Procarbazine HCl],100 ± 22
17,CCN1CCN(Cc2ccc(Nc3ncc(F)c(-c4cc(F)c5nc(C)n(C(C)C)c5c4)n3)nc2)CC1 [Abemaciclib],65.2 ± 4.2
18,CC1=C(CC(=O)O)c2cc(F)ccc2/C1=C\c1ccc([S+](C)[O-])cc1 (stereo not given) [Sulindac],111 ± 29
19,NCC(=O)CCC(=O)O [5-Aminolevulinic acid HCl],102.7 ± 0.67
20,O=NN(CCCl)C(=O)NC1CCCCC1 [Lomustine],105 ± 11
